According to PubChem BioAssay:
Activity calls are given as the source filed them.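 How the source made its calls, unless noted: active means viability at or below 10% of carrier control in both of two separate runs; inconclusive means viability at or below 10% in only one of the two runs; inactive means the rest.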

Target: Receptor tyrosine-protein kinase erbB-2 (Homo sapiens) (UniProt P04626)
Assay: Her2 expression decrease, cell viability multiplex – SKBR3 breast tumor cells, AlphaScreen, ATP viability, primary screen (AID 461;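 active means Her2 level under about 52% in both replicate screens, with viability over 70% of control, limit read from the data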;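 further: lower value means less Her2 protein in the cells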)
Conditions: 18-24 h, at 10 µM, hits give low values

Receptor tyrosine-protein kinase erbB-2 (Homo sapiens), sequence (P04626 whole entry, looked up): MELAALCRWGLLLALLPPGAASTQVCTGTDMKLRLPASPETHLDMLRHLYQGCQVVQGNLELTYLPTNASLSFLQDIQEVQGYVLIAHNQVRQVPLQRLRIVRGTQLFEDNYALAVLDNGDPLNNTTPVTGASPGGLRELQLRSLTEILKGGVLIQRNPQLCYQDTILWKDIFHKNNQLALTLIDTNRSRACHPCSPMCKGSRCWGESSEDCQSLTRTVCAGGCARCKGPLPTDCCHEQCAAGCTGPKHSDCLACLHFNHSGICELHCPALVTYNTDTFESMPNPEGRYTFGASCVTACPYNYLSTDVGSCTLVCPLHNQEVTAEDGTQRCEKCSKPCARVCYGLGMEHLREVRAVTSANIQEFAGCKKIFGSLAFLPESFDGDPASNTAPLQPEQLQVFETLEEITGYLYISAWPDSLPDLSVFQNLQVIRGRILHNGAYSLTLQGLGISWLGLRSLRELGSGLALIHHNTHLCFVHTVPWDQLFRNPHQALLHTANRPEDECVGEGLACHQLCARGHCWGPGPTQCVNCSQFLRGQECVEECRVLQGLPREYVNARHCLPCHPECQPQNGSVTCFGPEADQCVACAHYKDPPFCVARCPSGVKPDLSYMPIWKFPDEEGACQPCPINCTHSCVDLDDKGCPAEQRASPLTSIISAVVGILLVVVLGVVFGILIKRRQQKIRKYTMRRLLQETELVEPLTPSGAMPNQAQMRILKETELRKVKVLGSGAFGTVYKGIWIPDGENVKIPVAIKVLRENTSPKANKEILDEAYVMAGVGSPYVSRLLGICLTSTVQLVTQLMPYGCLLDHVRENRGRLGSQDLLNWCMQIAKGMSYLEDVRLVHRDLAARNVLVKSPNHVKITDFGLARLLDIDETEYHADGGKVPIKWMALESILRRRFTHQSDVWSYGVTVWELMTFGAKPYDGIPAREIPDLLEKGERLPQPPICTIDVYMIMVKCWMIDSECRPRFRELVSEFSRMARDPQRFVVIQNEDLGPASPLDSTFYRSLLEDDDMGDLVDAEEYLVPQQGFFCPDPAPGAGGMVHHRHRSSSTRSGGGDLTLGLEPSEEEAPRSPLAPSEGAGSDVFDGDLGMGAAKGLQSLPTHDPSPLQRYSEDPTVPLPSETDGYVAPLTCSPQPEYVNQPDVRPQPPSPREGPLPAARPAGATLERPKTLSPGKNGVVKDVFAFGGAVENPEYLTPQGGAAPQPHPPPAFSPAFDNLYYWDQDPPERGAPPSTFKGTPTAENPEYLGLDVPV

| SMILES | Her2 level |
| --- | --- |
| CC[N+](C)(C)c1cccc(O)c1 | 94.5% (inactive) |
| NC(Cc1ccc(Oc2ccc(O)cc2)cc1)C(=O)O (stereo not given) | 97% (inactive) |
| COCCN(C(=O)CCC(=O)Nc1ccccn1)C(C(=O)NC1CCCC1)c1ccc(OC)cc1 (stereo not given) | 105% (inactive) |
| Cc1ncc([N+](=O)[O-])n1CC(O)CCl (stereo not given) | 106% (inactive) |
| CCCCOc1ccc(CC(=O)NO)cc1 | 98.5% (inactive) |
| Nc1ccc2cn[nH]c2c1 | 128% (inactive) |
| CCC(=NC(C)c1ccccc1)c1c(O)n(C)c(=O)n(C)c1=O (stereo not given) | 88% (inactive) |
| C[C@]12C[C@H](O)[C@H]3[C@@H](CCC4=CC(=O)CC[C@@]43C)[C@@H]1CC[C@@H]2C(=O)CO | 104% (inactive) |
| OCCOCCN1CCN(C(c2ccccc2)c2ccc(Cl)cc2)CC1 (stereo not given) | 80% (inactive) |
| Cn1cc(NC(=O)c2cc(NC(=O)c3cc(NC=O)cn3C)cn2C)cc1C(=O)NCCC(=N)N | 87.5% (inactive) |
| Cn1c(SCC(=O)N2CCOCC2)nnc1-c1cnccn1 | 116% (inactive) |
| CC(=O)C1=C(O)C(=O)N(Cc2cccnc2)C1c1ccccc1 (stereo not given) | 114% (inactive) |
| Cc1cccc(Nc2ccccc2C(=O)O)c1C | 105% (inactive) |
| CCOC(=O)c1c(NCc2ccc3c(c2)OCO3)c2ccccc2[nH]c1=O | 69.5% (inactive) |
| C[C@]12CC[C@H]3[C@@H](CCC4=CC(=O)CC[C@@]43C)[C@@H]1CC[C@@H]2C(=O)CO | 90.5% (inactive) |
| COc1ccc2cc([C@H](C)C(=O)O)ccc2c1 | 107% (inactive) |
| CCC(NC(C)C)C(O)c1ccc(O)c2[nH]c(=O)ccc12 (stereo not given) | 94.5% (inactive) |
| COc1cc2nc(N3CCN(C(=O)C4CCCO4)CC3)nc(N)c2cc1OC (stereo not given) | 99% (inactive) |
| CN1Cc2c(N)cccc2C(c2ccccc2)C1 (stereo not given) | 102% (inactive) |
| C[C@H]1C[C@H]2[C@@H]3CCC4=CC(=O)C=C[C@]4(C)[C@@]3(Cl)[C@@H](O)C[C@]2(C)[C@@]1(O)C(=O)CO | 112% (inactive) |

| SMILES | Her2 level |
| --- | --- |
| C[C@]12CC[C@@H]3c4ccc(O[C@@H]5O[C@H](C(=O)O)[C@@H](O)[C@H](O)[C@H]5O)cc4CC[C@H]3[C@@H]1C[C@@H](O)[C@@H]2O | 92.5% (inactive) |
| Cc1c(C(=O)O)sc2ncn(C)c(=O)c12 | 78% (inactive) |
| O=c1ccc(S(=O)(=O)N2CCC(Cc3ccccc3)CC2)c[nH]1 | 80.5% (inactive) |
| CCn1cc(C(=O)O)c(=O)c2cnc(N3CCNCC3)nc21 | 102% (inactive) |
| Nc1nnc(-c2cccc(Cl)c2Cl)c(N)n1 | 124% (inactive) |
| O=C(O)CCCCCCC1C(=O)NC(=O)N1CCC(O)C1CCCCC1 (stereo not given) | 108% (inactive) |
| COc1ccc(CN(CCN(C)C)c2ccccn2)cc1 | 104% (inactive) |
| O=C(NCC1CCCCN1)c1cc(OCC(F)(F)F)ccc1OCC(F)(F)F (stereo not given) | 101% (inactive) |
| c1ccc2nc(-c3nc4ccccc4[nH]3)ccc2c1 | 74% (inactive) |
| CCCC(=O)Nc1ncnc2c1ncn2[C@@H]1O[C@@H]2COP(=O)(O)O[C@H]2[C@H]1OC(=O)CCC | 104% (inactive) |
| COc1cc(OC)c(NC(=O)c2ccco2)cc1Cl | 81.5% (inactive) |
| O=S(=O)(c1ccc(OCC(O)CN2CCC(Cc3ccccc3)CC2)cc1)N1CCOCC1 (stereo not given) | 81.5% (inactive) |
| C/C(N)=C(/C#N)C(=O)COC(=O)CCSc1ccccc1 | 89% (inactive) |
| CCCC(=O)O[C@]1(C(=O)COC(C)=O)CC[C@H]2[C@@H]3C[C@H](F)C4=CC(=O)C=C[C@]4(C)[C@@]3(F)[C@@H](O)C[C@@]21C | 97.5% (inactive) |
| Cn1c(-c2ccccc2)cc(=O)c2ccccc21 | 109% (inactive) |
| Cc1cccc(C)c1NC(=O)C1CCCCN1C (stereo not given) | 101% (inactive) |
| CCC(NC(C)C)C(O)c1ccc(O)c(O)c1 (stereo not given) | 88% (inactive) |
| C=C(c1cccc2ccccc12)P(=O)(O)O | 99.5% (inactive) |
| COC(=O)CSc1nc(C)c(C(C)=O)cc1C#N | 90.5% (inactive) |
| C[C@]12CC[C@@H]3c4ccc(O)cc4CC[C@H]3[C@@H]1CC[C@@H]2OC(=O)CCC(=O)O | 111% (inactive) |

Tested on: not listed separately
Assay: reduced viability of SK-BR-3 breast cancer cells – cell-based, 24 h, human, pilot screen (AID 572);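 further: compound exposure lasted between 18 and 24 h rather than exactly 24 h; 100% = carrier-treated control wells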
Conditions: SK-BR-3 viability, CellTiter-Glo luminescence, at 10 µM, hits give low values

| SMILES | viability |
| --- | --- |
| CC[N+](C)(C)c1cccc(O)c1 | 97.5% (inactive) |
| NC(Cc1ccc(Oc2ccc(O)cc2)cc1)C(=O)O (stereo not given) | 92.5% (inactive) |
| COCCN(C(=O)CCC(=O)Nc1ccccn1)C(C(=O)NC1CCCC1)c1ccc(OC)cc1 (stereo not given) | 106% (inactive) |
| Cc1ncc([N+](=O)[O-])n1CC(O)CCl (stereo not given) | 99.5% (inactive) |
| CCCCOc1ccc(CC(=O)NO)cc1 | 122% (inactive) |
| Nc1ccc2cn[nH]c2c1 | 100% (inactive) |
| CCC(=NC(C)c1ccccc1)c1c(O)n(C)c(=O)n(C)c1=O (stereo not given) | 94% (inactive) |
| C[C@]12C[C@H](O)[C@H]3[C@@H](CCC4=CC(=O)CC[C@@]43C)[C@@H]1CC[C@@H]2C(=O)CO | 106% (inactive) |
| OCCOCCN1CCN(C(c2ccccc2)c2ccc(Cl)cc2)CC1 (stereo not given) | 79% (inactive) |
| Cn1cc(NC(=O)c2cc(NC(=O)c3cc(NC=O)cn3C)cn2C)cc1C(=O)NCCC(=N)N | 96% (inactive) |
| Cn1c(SCC(=O)N2CCOCC2)nnc1-c1cnccn1 | 109% (inactive) |
| CC(=O)C1=C(O)C(=O)N(Cc2cccnc2)C1c1ccccc1 (stereo not given) | 101% (inactive) |
| Cc1cccc(Nc2ccccc2C(=O)O)c1C | 85% (inactive) |
| CCOC(=O)c1c(NCc2ccc3c(c2)OCO3)c2ccccc2[nH]c1=O | 100% (inactive) |
| C[C@]12CC[C@H]3[C@@H](CCC4=CC(=O)CC[C@@]43C)[C@@H]1CC[C@@H]2C(=O)CO | 106% (inactive) |
| COc1ccc2cc([C@H](C)C(=O)O)ccc2c1 | 93.5% (inactive) |
| CCC(NC(C)C)C(O)c1ccc(O)c2[nH]c(=O)ccc12 (stereo not given) | 108% (inactive) |
| COc1cc2nc(N3CCN(C(=O)C4CCCO4)CC3)nc(N)c2cc1OC (stereo not given) | 100% (inactive) |
| CN1Cc2c(N)cccc2C(c2ccccc2)C1 (stereo not given) | 81% (inactive) |
| C[C@H]1C[C@H]2[C@@H]3CCC4=CC(=O)C=C[C@]4(C)[C@@]3(Cl)[C@@H](O)C[C@]2(C)[C@@]1(O)C(=O)CO | 110% (inactive) |

| SMILES | viability |
| --- | --- |
| C[C@]12CC[C@@H]3c4ccc(O[C@@H]5O[C@H](C(=O)O)[C@@H](O)[C@H](O)[C@H]5O)cc4CC[C@H]3[C@@H]1C[C@@H](O)[C@@H]2O | 102% (inactive) |
| Cc1c(C(=O)O)sc2ncn(C)c(=O)c12 | 106% (inactive) |
| O=c1ccc(S(=O)(=O)N2CCC(Cc3ccccc3)CC2)c[nH]1 | 86% (inactive) |
| CCn1cc(C(=O)O)c(=O)c2cnc(N3CCNCC3)nc21 | 108% (inactive) |
| Nc1nnc(-c2cccc(Cl)c2Cl)c(N)n1 | 109% (inactive) |
| O=C(O)CCCCCCC1C(=O)NC(=O)N1CCC(O)C1CCCCC1 (stereo not given) | 108% (inactive) |
| COc1ccc(CN(CCN(C)C)c2ccccn2)cc1 | 91% (inactive) |
| O=C(NCC1CCCCN1)c1cc(OCC(F)(F)F)ccc1OCC(F)(F)F (stereo not given) | 86% (inactive) |
| c1ccc2nc(-c3nc4ccccc4[nH]3)ccc2c1 | 104% (inactive) |
| CCCC(=O)Nc1ncnc2c1ncn2[C@@H]1O[C@@H]2COP(=O)(O)O[C@H]2[C@H]1OC(=O)CCC | 102% (inactive) |
| COc1cc(OC)c(NC(=O)c2ccco2)cc1Cl | 121% (inactive) |
| O=S(=O)(c1ccc(OCC(O)CN2CCC(Cc3ccccc3)CC2)cc1)N1CCOCC1 (stereo not given) | 81.5% (inactive) |
| C/C(N)=C(/C#N)C(=O)COC(=O)CCSc1ccccc1 | 97.5% (inactive) |
| CCCC(=O)O[C@]1(C(=O)COC(C)=O)CC[C@H]2[C@@H]3C[C@H](F)C4=CC(=O)C=C[C@]4(C)[C@@]3(F)[C@@H](O)C[C@@]21C | 95% (inactive) |
| Cn1c(-c2ccccc2)cc(=O)c2ccccc21 | 98.5% (inactive) |
| Cc1cccc(C)c1NC(=O)C1CCCCN1C (stereo not given) | 108% (inactive) |
| CCC(NC(C)C)C(O)c1ccc(O)c(O)c1 (stereo not given) | 87.5% (inactive) |
| C=C(c1cccc2ccccc12)P(=O)(O)O | 116% (inactive) |
| COC(=O)CSc1nc(C)c(C(C)=O)cc1C#N | 92% (inactive) |
| C[C@]12CC[C@@H]3c4ccc(O)cc4CC[C@H]3[C@@H]1CC[C@@H]2OC(=O)CCC(=O)O | 118% (inactive) |
